In PubChem BioAssay one finds composite z-score and z-score data, which are given here for five molecules.

Structures are written as SMILES. The source made the active and inactive calls. Unless noted, no rule for the calls is given here.

Test [1] can be described thus: compounds binding Alexa647 anti-His antibody – biochemical, small-molecule microarray, 635 nm fluorescence, artefact control for SMM control protein annotation, primary screen (AID 1128).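 Also: score merges feature fluorescence with signal-to-noise for each printed compound spot.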 Conditions: higher = more signal.
Test [2] concerns Human papillomavirus type 1a E7 protein (residues 1-88). Put plainly: HPV1a E7 small-molecule binders, primary screen, biochemical, small-molecule microarray, residues 1-88, 635 nm (AID 1129). Conditions: small-molecule microarray binding, fluorescence 635 nm; higher = more signal.
The target in test [3] is Focal adhesion kinase 1 (Homo sapiens) (UniProt Q05397). The test can be described thus: PTK2 protein binding on printed compound slides – biochemical, small-molecule microarray, 635/667 nm fluorescence, BSA, DTT, primary screen (AID 1130).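 Also: composite of spot emission at 667 nm and signal to noise over triplicate slides.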 Conditions: 635 nm fluorescence, higher = more signal.
Test [4] deals with Fibrinogen (Alexa647-labelled). Put plainly: Alexa647-fibrinogen binding to printed small molecules – biochemical, small-molecule microarray, 635/667 nm fluorescence, artefact control for SMM control-protein annotation, profiling panel (AID 1131).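 Also: z-score merges 667 nm fluorescence with per-spot signal-to-noise over triplicate slides.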 As to conditions: fibrinogen-A647 binding fluorescence, higher = more signal.
In test [5] the target is Follistatin (Homo sapiens) (UniProt P19883). Put plainly: FST protein binding to printed compounds – biochemical, small-molecule microarray, 635/667 nm fluorescence, primary screen (AID 1132). Conditions: 635 nm fluorescence, higher = more signal.
Test [6] concerns the target Fibroblast growth factor 2 (Homo sapiens) (UniProt P09038). The test can be described thus: basic fibroblast growth factor binding to printed compounds – biochemical, small-molecule microarray, 635/667 nm fluorescence, primary screen (AID 1133). As to conditions: FGF2, fluorescence 635/667, higher = more signal.
A short description of test [7]: JC-1 mitochondrial potential readout, lung cancer cells – cell-based, A549, JC-1 fluorescence, basal, 24 h, 100 nL, profiling panel (AID 1138).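 Also: A549 lung adenocarcinoma cells under basal conditions with no added stimulus; test concentration not given here.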 As to conditions: higher = more signal.
The test system of a further test is Lefty1. Put plainly: Lefty1 protein binding to printed compounds – biochemical, small-molecule microarray, 635/667 nm fluorescence, primary screen (AID 1139). As to conditions: fluorescence 635/667, higher = more signal.
Test [8] concerns wheat germ agglutinin (Triticum aestivum), Alexa647-labelled. The test can be described thus: Alexa647-WGA lectin binding to printed small molecules – biochemical, small-molecule microarray, 635/667 nm fluorescence, artefact control for SMM control-protein annotation, profiling panel (AID 1140).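 Also: score merges 667 nm feature emission with signal to noise over triplicate slides.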 Conditions: WGA-A647 binding, 635 nm fluorescence, higher = more signal.
The target of test [9] is Luciferin 4-monooxygenase (Photinus pyralis) (UniProt P08659). The test can be described thus: inhibition of purified Photinus pyralis luciferase – biochemical, luminescence, purified enzyme, 2006 set, primary screen (AID 1141).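 Also: cell-free assay with purified firefly luciferase at 100 ng per well in PBS; test concentration not given here.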 Conditions: purified firefly luciferase, SteadyGlo luminescence, 30 min; higher = more signal, called active from +8 up or from −8 down.
For test [10], the system named is Wnt5a (protein binding on small-molecule microarray). Put plainly: small molecules binding Wnt5a protein – biophysical, small-molecule microarray, 635/667 nm fluorescence, primary screen (AID 1142).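 Also: fluorescence read at 667 nm with signal to noise per printed feature.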 Conditions: 635 nm fluorescence, higher = more signal.
A short description of test [11]: ATP-based viability of Huh7 replicon cells – cell-based, CellTiter-Glo luminescence, basal, 48 h, cytotoxicity control for HCV replication inhibitor project, primary screen (AID 1143).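 Also: Huh7 hepatoma cells carrying a hepatitis C replication reporter with no stimulus; test concentration not given here.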 As to conditions: higher = more signal, called active from +8 up or from −8 down.
Test [12] can be described thus: Pseudomonas biofilm growth suppression – PAO1 strain, BacTiter-Glo luminescence, LB-PBS, primary screen (AID 1144). As to conditions: P. aeruginosa PAO1 biofilm, 12 h, higher = more signal.
Test [13] can be described thus: basal CRE-LacZ reporter activity in PC12 – cell-based, unstimulated, primary screen (AID 1145). Conditions: no forskolin, luminescence, 4.5 h, higher = more signal, called active from +8 up or from −8 down.
Test [14] is described as follows: forskolin-driven CRE-LacZ activity in PC12 – cell-based, CRE-LacZ reporter, forskolin-stimulated, primary screen (AID 1146).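 Also: PC12 cells with 6xCRE LacZ reporter stimulated by forskolin 10 µM; beta-galactosidase reporter signal reflecting CREB driven transcription.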 Conditions: luminescence, 4.5 h, higher = more signal, called active from +8 up or from −8 down.
Test [15] addresses Streptavidin (Streptomyces avidinii) (UniProt P22629). Put plainly: compounds binding control protein streptavidin – biophysical, small-molecule microarray, 635/667 nm fluorescence, artefact control for SMM compound annotation, primary screen (AID 1147).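 Also: signal reflects streptavidin binding to arrayed compounds as a control protein.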 Conditions: higher = more signal.
Test [16] can be described thus: probe aInhba binding on compound microarray – biochemical, small-molecule microarray, 635/667 nm fluorescence, primary screen (AID 1148).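 Also: score merges 667nm spot fluorescence with signal-to-noise for antibody binding to printed compounds.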 As to conditions: higher = more signal.
The target in test [17] is Torsin-1A (Homo sapiens) (UniProt O14656). Put plainly: TOR1A wild-type binding on microarray – cell lysate, small-molecule microarray, lysate, 635/667 nm, primary screen (AID 1149). As to conditions: COS7 hTOR1A-WT lysate, 635 nm fluorescence, higher = more signal.
Test [18] shares this target. Put plainly: torsin A mutant lysate binding on microarrays – cell lysate, small-molecule microarray, COS7 lysate, 635/667 nm fluorescence, primary screen (AID 1150).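 Also: score pools 667 nm emission and signal to noise measuring lysate protein binding.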 As to conditions: COS7 hTOR1A mutant lysate, 635 nm fluorescence, higher = more signal.
The subject of test [19] is Sonic hedgehog protein (Shh). Put plainly: Sonic hedgehog microarray binding compounds – biochemical, small-molecule microarray, 635/667 nm fluorescence, primary screen (AID 1151).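 Also: Shh protein binding to compounds spotted on small-molecule microarray slides; score combines spot fluorescence intensity with signal-to-noise across triplicate slides.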 Conditions: 635 nm fluorescence, higher = more signal.

Luciferin 4-monooxygenase (Photinus pyralis), sequence (P08659 whole entry, looked up): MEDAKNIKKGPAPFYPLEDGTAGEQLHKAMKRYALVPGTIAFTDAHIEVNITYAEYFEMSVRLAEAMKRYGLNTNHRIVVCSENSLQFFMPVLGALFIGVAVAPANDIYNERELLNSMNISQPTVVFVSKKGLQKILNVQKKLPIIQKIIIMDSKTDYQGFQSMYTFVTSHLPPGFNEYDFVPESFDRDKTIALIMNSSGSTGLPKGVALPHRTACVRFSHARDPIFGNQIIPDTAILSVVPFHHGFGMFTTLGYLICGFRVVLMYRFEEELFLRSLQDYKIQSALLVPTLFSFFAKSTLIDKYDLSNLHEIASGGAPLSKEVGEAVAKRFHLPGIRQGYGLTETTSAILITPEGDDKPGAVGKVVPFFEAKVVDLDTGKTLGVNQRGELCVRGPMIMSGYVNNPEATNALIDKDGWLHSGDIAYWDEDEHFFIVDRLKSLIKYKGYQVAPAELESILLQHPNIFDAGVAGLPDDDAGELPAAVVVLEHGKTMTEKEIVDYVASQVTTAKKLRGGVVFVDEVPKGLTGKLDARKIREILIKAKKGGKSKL
Focal adhesion kinase 1 (Homo sapiens), sequence (Q05397 whole entry, looked up): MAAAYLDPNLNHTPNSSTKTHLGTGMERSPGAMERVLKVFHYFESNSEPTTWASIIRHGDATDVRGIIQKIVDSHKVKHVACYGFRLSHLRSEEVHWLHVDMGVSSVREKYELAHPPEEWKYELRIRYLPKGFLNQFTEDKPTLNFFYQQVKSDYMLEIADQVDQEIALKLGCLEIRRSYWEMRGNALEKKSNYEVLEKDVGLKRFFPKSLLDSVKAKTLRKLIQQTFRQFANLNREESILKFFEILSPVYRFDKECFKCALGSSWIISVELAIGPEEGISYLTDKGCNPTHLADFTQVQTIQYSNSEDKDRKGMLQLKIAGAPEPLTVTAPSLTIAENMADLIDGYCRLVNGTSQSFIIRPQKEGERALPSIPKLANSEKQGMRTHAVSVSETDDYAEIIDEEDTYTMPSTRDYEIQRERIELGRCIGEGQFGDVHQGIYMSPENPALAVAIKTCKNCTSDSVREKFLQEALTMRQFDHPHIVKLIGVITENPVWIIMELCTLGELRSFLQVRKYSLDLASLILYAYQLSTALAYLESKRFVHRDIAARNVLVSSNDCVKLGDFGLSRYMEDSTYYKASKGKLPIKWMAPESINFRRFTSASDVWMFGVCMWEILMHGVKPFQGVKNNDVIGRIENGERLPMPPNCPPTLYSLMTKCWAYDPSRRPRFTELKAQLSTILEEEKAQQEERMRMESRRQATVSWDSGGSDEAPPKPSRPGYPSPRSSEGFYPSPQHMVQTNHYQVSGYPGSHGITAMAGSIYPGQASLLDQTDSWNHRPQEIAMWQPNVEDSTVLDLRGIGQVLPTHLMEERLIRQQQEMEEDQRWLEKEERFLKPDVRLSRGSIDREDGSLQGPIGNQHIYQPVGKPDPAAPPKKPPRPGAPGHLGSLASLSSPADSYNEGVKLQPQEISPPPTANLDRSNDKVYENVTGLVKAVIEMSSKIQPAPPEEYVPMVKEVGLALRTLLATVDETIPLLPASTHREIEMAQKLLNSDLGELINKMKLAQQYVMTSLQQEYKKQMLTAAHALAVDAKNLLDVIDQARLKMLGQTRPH
Torsin-1A (Homo sapiens), sequence (O14656 whole entry, looked up): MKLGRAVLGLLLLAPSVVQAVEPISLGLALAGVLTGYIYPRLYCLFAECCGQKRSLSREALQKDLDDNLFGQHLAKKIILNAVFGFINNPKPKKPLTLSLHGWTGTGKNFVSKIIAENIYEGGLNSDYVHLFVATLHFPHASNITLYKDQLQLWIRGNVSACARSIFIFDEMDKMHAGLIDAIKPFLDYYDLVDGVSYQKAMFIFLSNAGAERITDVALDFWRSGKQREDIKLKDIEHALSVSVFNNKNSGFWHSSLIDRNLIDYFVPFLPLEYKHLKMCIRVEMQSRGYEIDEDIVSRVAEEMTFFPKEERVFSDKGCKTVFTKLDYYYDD
Streptavidin (Streptomyces avidinii), sequence (P22629 whole entry, looked up): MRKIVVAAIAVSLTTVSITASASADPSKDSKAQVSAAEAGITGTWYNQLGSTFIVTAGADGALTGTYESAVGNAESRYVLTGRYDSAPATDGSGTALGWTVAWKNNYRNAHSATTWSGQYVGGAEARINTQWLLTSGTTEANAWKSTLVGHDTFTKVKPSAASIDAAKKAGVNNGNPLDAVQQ
Follistatin (Homo sapiens), sequence (P19883 whole entry, looked up): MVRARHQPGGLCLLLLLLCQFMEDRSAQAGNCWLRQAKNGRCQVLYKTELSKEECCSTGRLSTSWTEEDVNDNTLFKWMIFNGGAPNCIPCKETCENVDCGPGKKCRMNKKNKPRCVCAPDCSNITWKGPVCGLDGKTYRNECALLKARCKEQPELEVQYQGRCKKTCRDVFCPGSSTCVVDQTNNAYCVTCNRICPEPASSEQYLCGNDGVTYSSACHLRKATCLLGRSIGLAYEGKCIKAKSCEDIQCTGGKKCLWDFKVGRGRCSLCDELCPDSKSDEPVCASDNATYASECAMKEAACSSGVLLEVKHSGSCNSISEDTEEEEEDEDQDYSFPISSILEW
Fibroblast growth factor 2 (Homo sapiens), sequence (P09038 whole entry, looked up): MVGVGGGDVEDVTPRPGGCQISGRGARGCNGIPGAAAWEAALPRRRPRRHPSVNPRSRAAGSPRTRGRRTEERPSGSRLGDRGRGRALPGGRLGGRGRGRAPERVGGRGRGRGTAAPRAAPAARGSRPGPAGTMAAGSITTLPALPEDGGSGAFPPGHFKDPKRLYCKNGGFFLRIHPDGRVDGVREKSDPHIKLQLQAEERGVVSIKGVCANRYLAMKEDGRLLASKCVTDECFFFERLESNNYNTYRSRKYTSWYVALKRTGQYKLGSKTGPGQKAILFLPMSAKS

As for `C=C(CCCC)/C(=C/C[C@H](OC(=O)c1ccncc1)c1ccccc1OCCO)c1cnc2ccccc2c1`, the composite z-score in test [1] was found to be 0.997; in test [2] it was 1.08; in test [3], 0.166; in [4], 0.47; in test [5], 1.27; in [6] it was 0.912. Further, the composite z-score with Lefty1 was 1.14; in test [8] it was 1.14; in [10] it was 0.265; in [15], 1.74; in [16] it was -0.0471; in the test with Torsin-1A (Homo sapiens) [17] it was 0.609. The composite z-score with Torsin-1A (Homo sapiens) [18] is 0.712; in test [19], 1.45. The z-score is 0.957 in test [7]; -0.372 (inactive) in [9]; -0.401 (inactive) in test [11]; 0.0698 (inactive) in test [12]; -0.583 (inactive) in test [13]; 0.494 (inactive) in [14].
As to `C[C@H]1C2[C@H](Cc3ccccc3)NC(=O)[C@]23C(=O)N[C@H](Cc2ccccc2)C(=O)N2CCC[C@H]2C(=O)NC/C=C\C/C=C/C3[C@@H]2O[C@]12C` (stereo not given in full), the composite z-score in test [1] was 0.102; in test [2] it was -0.338; in [3] it was 1.11; in [4], 0.354; in test [5], 0.559; in test [6] it was 0.212. In addition, the composite z-score with Lefty1 is 0.302; in test [8], 0.737; in test [10], 0.072; in test [15] it was 0.206; in test [16] it was -0.126; with Torsin-1A (Homo sapiens) [17], 0.221. Moreover, the composite z-score is 0.44 with Torsin-1A (Homo sapiens) [18] and 0.639 in test [19]. In addition, the z-score in [7] was 0.367; in [9], -0.587 (inactive); in test [11] it was -0.832 (inactive); in test [12] it was -1.44 (inactive); in [13] it was 0.403 (inactive); in [14], -0.399 (inactive).
With `COC(=O)[C@@]1(Cc2ccc(OC)cc2)[C@H]2c3cc(C(=O)N4CCCC4)n(CCN4CNCC4=O)c3C[C@H]2CN1C(=O)c1ccccc1`, the composite z-score is 3.25 in [1]; 1.16 in [2]; 1.06 in test [3]; 0.326 in [4]; -1.02 in test [5]; -0.48 in test [6]. The composite z-score with Lefty1 was -0.899; in test [8], 0.949; in test [10], 2.12; in [15] it was -0.002; in test [16], 1.59; with Torsin-1A (Homo sapiens) [17], 0.294. For the same molecule, the results for the composite z-score (in the test with Torsin-1A (Homo sapiens) [18]; in test [19]) were 0.0178 and -1.14, respectively. Also, the z-score in [7] is -0.0456; in [9], -0.119 (inactive); in test [11] it was -0.508 (inactive); in test [12], -0.12 (inactive); in test [13] it was 0.201 (inactive); in test [14], -0.0971 (inactive).
In the case of `COc1ccc(C(O)C2C=CC3C(=O)N(Cc4ccccc4)C(=O)C3N2n2cnnc2)cc1OCc1ccccc1` (stereo not given), the composite z-score in [1] was -0.259; in test [2], 0.48; in [3], 1.23; in test [4], 0.303; in [5], 0.319; in [6], -0.385. The composite z-score in the test with Lefty1 was 0.341; in test [8], 0.194; in [10], 0.0401; in [15], 0.296; in test [16], -0.0962; with Torsin-1A (Homo sapiens) [17], -0.476. Besides, the composite z-score with Torsin-1A (Homo sapiens) [18] is 0.562; in test [19] it was -0.733. Besides, the z-score in test [7] is -1.03; in test [9], 1.77 (inactive); in [11], -2.81 (inactive); in test [12] it was -2.01 (inactive); in test [13], -0.424 (inactive); in [14], -0.0263 (inactive).
For the molecule `C=C(C(=O)CC[C@@H](OC(=O)c1cccnc1)c1ccccc1OCCO)C(C)C`, the composite z-score in test [1] is -0.242; in test [2] it was 0.131; in test [3], -0.0995; in test [4], 0.0673; in [5], 0.719; in test [6], 0.647. For the same molecule, the composite z-score in the test on Lefty1 was 1.23; in [8], 0.486; in test [10], -0.0008; in test [15], -0.405; in test [16], -0.0112; with Torsin-1A (Homo sapiens) [17] it was 0.784. Also, the composite z-score in the test with Torsin-1A (Homo sapiens) [18] stood at 0.962; in [19], 1.37. The z-score in test [7] was -0.102; in [9] it was -0.484 (inactive); in [11] it was -1.25 (inactive); in test [12] it was -0.0644 (inactive); in [13] it was 8.13 (active); in [14], 1.17 (inactive).
